Screening results as filed in PubChem BioAssay.
Rows were chosen to be rich in hits. Some 3.7% of all compounds tested hit in one or more screens of this group.
TIM10 inh: growth inhibitors of TIM10 yeast strain; inhibition, % at 10 µM; S. cerevisiae TIM10 strain growth, BacTiter-Glo luminescence, 24 h; 1.4% of 330,000 active;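 active = inhibition of 40% or more at the single tested concentration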;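 also: wild-type TIM10 isogenic control strain grown at permissive 25 °C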
NALP3 yeast inh: blocks the NALP3 inflammasome reconstituted in yeast; inhibition, % at 10 µM; AID 2825; Yeast reconstituted NLRP3/ASC/caspase-1, beta-gal luminescence, 24 h; 0.39% of 330,000 active;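 active = inhibition of 50% or more; inactive = inhibition below 50%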
tim23-1 inh: tim23-1 yeast growth inhibition. inhibition, % at 20 µM. 1.3% of 330,000 active. S. cerevisiae tim23-1 growth, BacTiter-Glo luminescence, 24 h. AID 463212;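 active = growth inhibition of the mutant yeast at or above 50%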;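 also: temperature-sensitive mutant grown at 25 °C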
tim10-1 inh: tim10-1 yeast growth inhibition. AID 463190. inhibition, % at 20 µM. 2.2% of 330,000 active. S. cerevisiae tim10-1 ts strain growth, BacTiter-Glo, 24 h;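 active = inhibition of at least 40%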;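 also: mutant grown at 25 °C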
PfHsp90 set2: inhibits growth of yeast expressing Plasmodium falciparum Hsp90; S. cerevisiae expressing PfHsp90, BacTiter-Glo ATP, 48 h; yeast lacking PDR1 and PDR3 efflux regulators; inhibition, % at 9.4 µM; 0.32% of 310,000 active; AID 504621;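 active = every replicate shows inhibition above about 80%, whatever the replicate mean, limit read from the data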
tim10-1 confirm: tim10-1 yeast growth inhibition, confirmed; AID 463213; inhibition, % at 20 µM; 56% of 7,400 active; S. cerevisiae tim10-1 ts strain growth, BacTiter-Glo, 24 h; shares compounds with tim10-1 inh;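 active = inhibition of yeast growth at or above a set limit in either of two repeat tests at 20 µM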;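 also: tim10-1 mutant grown at permissive 25 °C to find synthetic lethal compounds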
tim10 confirm: TIM10 yeast growth inhibition, confirmed; 63% of 4,600 active; shares compounds with TIM10 inh; inhibition, % at 10 µM; S. cerevisiae tim10 strain growth, BacTiter-Glo luminescence, 24 h;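 active = inhibition of yeast growth at or above a set limit in either of two replicates at 10 µM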; also: this counterscreen used the strain with wild-type TIM10
Large screens that a line does not name were inactive (follow-up assays come after a bar, where shown).

Cn1nnc(NC(=S)NC(=O)c2cccs2)n1	none
CN(C)CCCN(C(=O)c1ccc2ccccc2c1)c1nc2cc3c(cc2s1)OCO3	TIM10 inh 46.1, tim10-1 inh 50.3 | tim10-1 confirm 42.5 | tim10 confirm 35.0
c1ccc(Nc2cccc(Nc3ccccc3)c2)cc1	tim10-1 inh 54 | tim10-1 confirm 76
CC(=O)OCC(=O)[C@@]1(O)[C@H](C)C[C@H]2[C@@H]3CCC4=CC(=O)C=C[C@]4(C)[C@@]3(F)[C@@H](O)C[C@@]21C	none
N#CCSc1nc2c(c(C3CC=CCC3)c1C#N)CCC2 (stereo unspecified)	tim10-1 inh 47.2 | tim10-1 confirm 35.1
N#Cc1ccccc1CSc1ncccc1C(=O)O	none
O=C(/C=C/c1ccccc1)Nc1ncn[nH]1	TIM10 inh 52.9, tim10-1 inh 48.6 | tim10-1 confirm 56.2 | tim10 confirm 48.3
CC(C)[C@H](NC(=O)OC(C)(C)C)c1nnc(S(=O)(=O)Cc2c(F)cccc2Cl)o1	TIM10 inh 71.0, tim10-1 inh 61.4 | tim10-1 confirm 63.8 | tim10 confirm 63.8
COc1ccc(/C(C)=N/NC(=S)NCCc2ccccc2)cc1	TIM10 inh 47.3, tim10-1 inh 41.3 | tim10-1 confirm 34.7 | tim10 confirm inactive
CC1(C)SC(=S)N(/N=C/c2ccccc2)C1N(O)C(=O)Nc1ccc([N+](=O)[O-])cc1 (stereo unspecified)	none
O=C(Nc1ccc(OCC(F)(F)C(F)F)c(C(F)(F)F)c1)c1ccc(Cl)cc1	TIM10 inh 58, tim10-1 inh 53 | tim10-1 confirm 35 | tim10 confirm inactive
CCOc1ccc(NC(=O)CN2C(=O)NC(CCSC)C2=O)cc1 (stereo unspecified)	none (no result: PfHsp90 set2)
CCn1c(SCC(=O)Nc2ccccc2-c2ccccc2)nnc1-c1ccoc1C	none
Cc1ccc(SCCNC(=S)Nc2ccc(C)cc2C)cc1	tim10-1 inh 44 | tim10-1 confirm inactive
O=C(CCC(=O)Nc1ccccc1)NNC(=O)C(c1ccccc1)c1ccccc1	none
CCc1ccc(NC(=O)c2noc(C(C)C)c2[N+](=O)[O-])cc1	TIM10 inh 46.4, tim10-1 inh 52.0 | tim10-1 confirm 44.1 | tim10 confirm 32.7
COc1ccccc1Cn1c(=O)c2ccccc2n2c(Sc3ncnc4sccc34)nnc12	TIM10 inh 45, tim10-1 inh 43 | tim10-1 confirm 34 | tim10 confirm inactive
O=C(c1ccccc1Nc1ccc(SC(F)F)cc1)N1CCCCCC1	TIM10 inh 51.1, tim10-1 inh 43.9 | tim10-1 confirm 33.6 | tim10 confirm 33.4
N/C(=N\OC(=O)c1ccccc1Br)c1cccc([N+](=O)[O-])c1	TIM10 inh 41.3, tim10-1 inh 79.1 | tim10-1 confirm 84.5 | tim10 confirm 53.8
O=C(Cc1cccc2ccccc12)N/N=C/c1ccc(Sc2nc3ccccc3s2)o1	none
CC(=O)Nc1cn(-c2ccccc2)nc1-c1ccccc1	none
Cc1ccc(NC(NC(=O)c2cccs2)C(Cl)(Cl)Cl)cc1C (stereo unspecified)	TIM10 inh 58, tim10-1 inh 54 | tim10-1 confirm 44 | tim10 confirm inactive
CCNc1ccc(Br)cc(C(=O)/C=C/c2ccc(Cl)cc2)c1=O	none
Cc1ccccc1C(=O)O/N=C(\N)c1ccc([N+](=O)[O-])cc1	tim10-1 inh 53 | tim10-1 confirm 62
COc1cc(/C=C2/N=C(C3CCCCC3)OC2=O)cc(OC)c1OC	TIM10 inh 43.7, tim10-1 inh 43.2 | tim10-1 confirm 33.2 | tim10 confirm inactive
Nc1c(C(=O)c2ccc(Br)s2)oc2ccccc12	TIM10 inh 42.8, tim10-1 inh 47.5 | tim10-1 confirm 35.5 | tim10 confirm 41.8
CCN1CCCC(OC(=O)c2cc(-c3ccccc3Cl)nc3ccccc23)C1 (stereo unspecified)	TIM10 inh 48.6, tim10-1 inh 47.8 | tim10-1 confirm 33.5 | tim10 confirm 37.3
S=c1[nH]nc(-c2ccccc2)n1/N=C/C=C/c1ccco1	none
O=C(Cc1nc2ccccc2[nH]1)c1cccc([N+](=O)[O-])c1	none
O=C(Cc1ccccc1F)Nc1ccc(S(=O)(=O)Nc2ncccn2)cc1	none
Cc1ccccc1NC(=O)c1ccccc1NC(=O)c1cccs1	none
O=C(NC12CC3CC(CC(C3)C1)C2)c1ccccc1O	TIM10 inh 49, tim10-1 inh 50 | tim10-1 confirm 51 | tim10 confirm 48
Cc1ccc(OCC(=O)NNC(=O)C(C)Sc2ncnc3sc(C)c(C)c23)cc1 (stereo unspecified)	TIM10 inh 54.8, tim10-1 inh 42.0 | tim10-1 confirm 41.8 | tim10 confirm inactive
CC12CC3CC(C)(C1)CC(C(=O)NC1=NCCS1)(C3)C2	TIM10 inh 49, tim10-1 inh 46 | tim10-1 confirm inactive | tim10 confirm 35
O=C(NCc1ccccn1)C1CCN(S(=O)(=O)N2CCCC2)CC1	none
O=C(/C=C/c1ccc(-c2ccccc2[N+](=O)[O-])o1)c1ccco1	TIM10 inh 47.7, tim10-1 inh 55.3 | tim10-1 confirm 44.5 | tim10 confirm 46.1
CCN(c1ccccc1)S(=O)(=O)c1ccc(C(=O)N(CCCN(C)C)c2nc3cc4c(cc3s2)OCO4)cc1	TIM10 inh 52.5, tim10-1 inh 63.8 | tim10-1 confirm 59.9 | tim10 confirm 46.1
Cc1ccc(Oc2nnc(-c3ccccc3)c3ccccc23)cc1	TIM10 inh 41.0, tim10-1 inh 51.1 | tim10-1 confirm 41.2 | tim10 confirm 50.3
COc1ccccc1N1CCN(C(=O)c2sc3nc(-c4ccc(F)cc4)cn3c2C)CC1	tim10-1 inh 66.3 | tim10-1 confirm 57.8 | tim10 confirm 50.6
Cc1cc(C)n(CC(=O)NNC(=O)CCNC(=O)c2ccccc2Cl)n1	none (no result: PfHsp90 set2)
O=C(NC1CCCCCC1)c1ccc[nH]c1=S	tim10-1 inh 44 | tim10-1 confirm inactive
Cc1cc(OCC(=O)c2cccc(C(F)(F)F)c2)n2cnnc2n1	none
CC(C)(C)C1=CC(=Nc2ccccc2N)C=C(C(C)(C)C)C1=O	none
CC(c1nnnn1C(C)(C)C)N(Cc1cccnc1)Cc1ccccc1Cl (stereo unspecified)	TIM10 inh 42, tim10-1 inh 50 | tim10-1 confirm 34 | tim10 confirm 32
S=c1[nH]nc(COc2ccccc2)n1/N=C/c1ccc(Br)s1	TIM10 inh 46, tim10-1 inh 47 | tim10-1 confirm 34 | tim10 confirm 49
CCOc1ccccc1NC(=O)CN1C(=O)NC(Cc2c[nH]c3ccccc23)C1=O (stereo unspecified)	none (no result: PfHsp90 set2)
C/C=C/C=C\C(=O)Nc1cccc(C2=NOC3(C2)C[C@H](C(N)=O)N(C(=O)/C=C/C)C3)c1 (stereo partly specified)	none
